# From PubChem BioAssay AID1159580 (chemical genetic matrix, 2015)
# Values joined by “and” are separate entries in the source; they are usually repeats but may differ in a detail not shown here. Equal values may be shown once. Hit rate of the full screen: of about 5,500 compounds, about 2,000 (36%) were called active. Roughly 18% stayed inconclusive and do not appear here. Some of the results follow. Unmarked numbers belong to inactive results. No stated cut-off is given here; in the data, active means normalized growth mostly below about 0.91 (no sharp cut-off); inconclusive means no clear call, values can overlap the other calls; inactive means mostly above about 0.92.
# Assay: chemical genetic growth profiling, strain panel (AID 1159580);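 further: tested at 20 µM; growth read once vehicle control cultures reached saturation at 30 °C; 1 = growth at the plate median or of vehicle wells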
# Details: S. cerevisiae deletion strains, growth OD
smiles,measurement,setting,value
COC(=O)Nc1nc2ccc(Sc3ccccc3)cc2[nH]1,normalized growth,"locus YAL013W, strain DEP1, stronger effect = lower value",1
same,normalized growth,"locus YAL021C, strain ccr4, stronger effect = lower value",1.01
same,normalized growth,"locus YAL026C, strain drs2, stronger effect = lower value",1
same,normalized growth,"locus YAL030W, strain snc1, stronger effect = lower value",0.986
same,normalized growth,"locus YBL061C, strain skt5, stronger effect = lower value",0.986
same,normalized growth,"locus YBR009C, strain hhf1, stronger effect = lower value",0.993
same,normalized growth,"locus YBR021W, strain FUR4, stronger effect = lower value",1.02
same,normalized growth,"locus YBR023C, strain chs3, stronger effect = lower value",0.989
same,normalized growth,"locus YBR171W, strain sec66, stronger effect = lower value",0.987
same,normalized growth,"locus YBR229C, strain ROT2, stronger effect = lower value",0.997
same,normalized growth,"locus YBR231C, strain swc5, stronger effect = lower value",0.753 (active)
same,normalized growth,"locus YBR279W, strain paf1, stronger effect = lower value",0.985
same,normalized growth,"locus YCL011C, strain gbp2, stronger effect = lower value",0.991
same,normalized growth,"locus YCL016C, strain dcc1, stronger effect = lower value",1
same,normalized growth,"locus YCL029C, strain bik1, stronger effect = lower value",0.826 (active)
same,normalized growth,"locus YCL061C, strain MRC1, stronger effect = lower value",1.01
same,normalized growth,"locus YCL069W, strain vba3, stronger effect = lower value",0.99
same,normalized growth,"locus YCR088W, strain abp1, stronger effect = lower value",0.996
same,normalized growth,"locus YDL005C, strain med2, stronger effect = lower value",0.987
same,normalized growth,"locus YDL035C, strain GPR1, stronger effect = lower value",0.98
same,normalized growth,"locus YDL040C, strain nat1, stronger effect = lower value",1.01
same,normalized growth,"locus YDL074C, strain BRE1, stronger effect = lower value",0.994
same,normalized growth,"locus YDL101C, strain DUN1, stronger effect = lower value",1.02
same,normalized growth,"locus YDL134C, strain PPH21, stronger effect = lower value",1.01
same,normalized growth,"locus YDL185W, strain tfp1, stronger effect = lower value",0.986
same,normalized growth,"locus YDL192W, strain arf1, stronger effect = lower value",1
same,normalized growth,"locus YDR001C, strain nth1, stronger effect = lower value",0.996
same,normalized growth,"locus YDR069C, strain doa4, stronger effect = lower value",0.984
same,normalized growth,"locus YDR101C, strain arx1, stronger effect = lower value",0.99
same,normalized growth,"locus YDR137W, strain rgp1, stronger effect = lower value",0.965
same,normalized growth,"locus YDR150W, strain NUM1, stronger effect = lower value",0.975
same,normalized growth,"locus YDR159W, strain sac3, stronger effect = lower value",0.99
same,normalized growth,"locus YDR162C, strain NBP2, stronger effect = lower value",1
same,normalized growth,"locus YDR195W, strain ref2",1.04
same,normalized growth,"locus YDR297W, strain sur2, stronger effect = lower value",0.97
same,normalized growth,"locus YDR318W, strain mcm21, stronger effect = lower value",1.01
same,normalized growth,"locus YDR334W, strain swr1, stronger effect = lower value",0.788 (active)
same,normalized growth,"locus YDR335W, strain msn5, stronger effect = lower value",1
same,normalized growth,"locus YDR388W, stronger effect = lower value",1
same,normalized growth,"locus YDR392W, strain spt3, stronger effect = lower value",0.993
same,normalized growth,"locus YDR502C, strain sam2, stronger effect = lower value",0.98
same,normalized growth,"locus YEL003W, strain gim4, stronger effect = lower value",0.206 (active)
same,normalized growth,"locus YEL037C, strain rad23, stronger effect = lower value",1
same,normalized growth,"locus YEL061C, strain CIN8 (second series), stronger effect = lower value",0.999
same,normalized growth,"locus YEL061C, strain CIN8, stronger effect = lower value",0.995
same,normalized growth,"locus YER015W, strain faa2, stronger effect = lower value",0.988
same,normalized growth,"locus YER016W, strain bim1, stronger effect = lower value",0.985
same,normalized growth,"locus YER110C, stronger effect = lower value",0.995
same,normalized growth,"locus YER111C, strain swi4, stronger effect = lower value",0.992
same,normalized growth,"locus YER155C, strain BEM2 (second series), stronger effect = lower value",0.978
same,normalized growth,"locus YER155C, strain BEM2, stronger effect = lower value",1
same,normalized growth,"locus YER167W, strain BCK2, stronger effect = lower value",0.991
same,normalized growth,"locus YFR010W, strain ubp6, stronger effect = lower value",0.995
same,normalized growth,"locus YGL078C, strain dbp3, stronger effect = lower value",0.99
same,normalized growth,"locus YGL086W, strain mad1, stronger effect = lower value",0.955
same,normalized growth,"locus YGL167C, strain pmr1, stronger effect = lower value",0.98
same,normalized growth,"locus YGL173C, strain kem1, stronger effect = lower value",0.991
same,normalized growth,"locus YGL227W, strain vid30, stronger effect = lower value",0.993
same,normalized growth,"locus YGL240W, strain doc1, stronger effect = lower value",0.987
same,normalized growth,"locus YGL248W, strain PDE1, stronger effect = lower value",1
same,normalized growth,"locus YGL253W, strain hxk2, stronger effect = lower value",1
same,normalized growth,"locus YGR078C, strain PAC10, stronger effect = lower value",0.0823 (active)
same,normalized growth,"locus YGR135W, strain pre9, stronger effect = lower value",0.99
same,normalized growth,"locus YGR229C, strain SMI1, stronger effect = lower value",0.941
same,normalized growth,"locus YGR252W, strain gcn5, stronger effect = lower value",0.895
same,normalized growth,"locus YHR013C, strain ard1, stronger effect = lower value",0.969
same,normalized growth,"locus YHR027C, strain rpn1, stronger effect = lower value",0.998
same,normalized growth,"locus YHR030C, strain SLT2, stronger effect = lower value",0.995 and 0.963
same,normalized growth,"locus YHR079C, strain IRE1 (second series), stronger effect = lower value",1.01
same,normalized growth,"locus YHR079C, strain IRE1, stronger effect = lower value",0.964
same,normalized growth,"locus YHR094C, strain hxt1, stronger effect = lower value",1
same,normalized growth,"locus YHR129C, strain ARP1, stronger effect = lower value",1.01
same,normalized growth,"locus YHR142W, strain chs7, stronger effect = lower value",0.989
same,normalized growth,"locus YHR200W, strain rpn10, stronger effect = lower value",0.984
same,normalized growth,"locus YIL066C, strain RNR3, stronger effect = lower value",0.997
same,normalized growth,"locus YIL073C, strain SPO22, stronger effect = lower value",0.998
same,normalized growth,"locus YIL125W, strain kgd1, stronger effect = lower value",0.99
same,normalized growth,"locus YIR030C, strain dcg1, stronger effect = lower value",1
same,normalized growth,"locus YJL092W, strain hpr5, stronger effect = lower value",1
same,normalized growth,"locus YJL095W, strain BCK1 (second series), stronger effect = lower value",0.985
same,normalized growth,"locus YJL095W, strain BCK1, stronger effect = lower value",1.03 and 0.949
same,normalized growth,"locus YJL115W, strain asf1, stronger effect = lower value",1.01
same,normalized growth,"locus YJL129C, strain trk1, stronger effect = lower value",0.976
same,normalized growth,"locus YJL134W, strain LCB3, stronger effect = lower value",1
same,normalized growth,"locus YJL154C, strain vps35, stronger effect = lower value",0.993
same,normalized growth,"locus YJL164C, strain tpk1, stronger effect = lower value",1
same,normalized growth,"locus YJL166W, strain qcr8, stronger effect = lower value",0.972
same,normalized growth,"locus YJL168C, strain set2, stronger effect = lower value",1
same,normalized growth,"locus YJL187C, strain SWE1 (second series), stronger effect = lower value",1.01
same,normalized growth,"locus YJR043C, strain POL32, stronger effect = lower value",0.988
same,normalized growth,"locus YJR066W, strain TOR1, stronger effect = lower value",0.872
